# Measured values as given in PubChem BioAssay (NCI).
# The panel holds about 83,000 compounds, 20% with a hit somewhere; the sample as a whole holds those more often.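 How to read the values: 0–100, growth inhibition (40 = 60% inhibited); 0, no net growth; -100 to 0, cell death (-40 = 40% of starting cells died; -100 = all dead).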 Values without a mark were called inactive. Active and inactive are the calls of the source. Rule for the calls: active = growth percent below 10; inactive = the rest.
# Columns and labels:
# Assay in all cases: NCI-60 one-dose screen, 48 h (100 = growth as untreated, 0 = no growth, -100 = all killed)
# Conditions in all cases: 10 µM unless noted
# [1] = system: T-47D breast
# [2] = system: BT-549 breast
# [3] = system: MDA-MB-435 melanoma
# [4] = system: SW-620 colon
# [5] = system: MCF7 breast
# [6] = system: HCT-116 colon
# [7] = system: HCC-2998 colon
# [8] = system: KM12 colon
Structure (SMILES),growth [1],growth [2],growth [3],growth [4],growth [5],growth [6],growth [7],growth [8]
O=C(CSc1nnc(-c2cccs2)n1-c1ccccc1)Nc1ccccc1,78.4%,85.5%,57.9%,87.2%,80.3%,75.4%,111%,84.8%
COc1ccccc1Cn1cc(C#N)c(N)c1C(=O)c1ccc(Br)cc1,74.1%,103%,94.4%,100%,91.5%,93.9%,103%,96.5%
CC1=C(C)C(=O)C(Nc2cccc(C(F)(F)F)c2)=C(Br)C1=O,17.6%,110%,103%,48.7%,52.3%,20%,108%,90.7%
C#Cc1nc(/C=C\CCCCCCC(=O)NO)cs1,42.3%,87.5%,45.9%,23.9%,35.2%,20.5%,98.8%,41.2%
COc1cc2oc(-c3cccc(NC(=O)[C@@H](N)C(C)C)c3)cc(=O)c2c(OC)c1OC,87.3%,104%,109%,105%,92.9%,98.6%,109%,101%
Cc1csc(/N=C(N)/N=C(\N)c2cccc(Br)c2)n1,74.3%,92.6%,46.2%,84.4%,73.3%,88.8%,97%,73.2%
O=C(Nc1ccc(Cl)c(C(F)(F)F)c1)Nc1ccc2c(ccn2C(=O)c2cccc(F)c2)c1,0.647% (active),53.3%,34.6%,40.9%,12.9%,20%,44.1%,11%
Brc1ccc2[nH]cc(-c3nn4cc(-c5nccs5)nc4s3)c2c1,29.7%,62.6%,12.9%,25.2%,33.9%,-81.7% (active),36.7%,21%
O=C(CCCCCCN1CC(=O)N2[C@@H](c3ccccc3Br)c3[nH]c4ccccc4c3C[C@H]2C1=O)NO,19.2%,87.1%,27.8%,24.7%,21.4%,12.7%,56.9%,73%
CC1=C(C)C(=O)C(Nc2ccc3c(c2)OCO3)=C(Br)C1=O,30.3%,107%,103%,107%,77.5%,85.6%,105%,97.4%
COc1cc(C(=O)c2cc(C(C)=O)c3c(C)cccn23)cc(OC)c1OC,81.8%,104%,97.3%,104%,82.7%,95.1%,105%,96.5%
O=C(CSc1nnc(-c2ccc(Cl)cc2)n1-c1ccccc1)Nc1ccccc1Cl,45.7%,53.8%,80.9%,51.6%,66.4%,12.1%,88.3%,80%
Fc1cc(F)cc(NNC(=S)c2ccccc2)c1,-2.7% (active),17.8%,64%,58%,37.5%,20.9%,87%,49.1%
O=C1[C@@H]2Cc3c([nH]c4ccccc34)[C@@H](c3ccc(Cl)cc3)N2C(=O)CN1C1CCN(Cc2c(F)cccc2F)CC1,56.8%,46.3%,46.9%,48.6%,15.3%,17.8%,6.16% (active),35.1%
CN1CCN(c2ccc(Nc3nc(NCCCNS(=O)(=O)c4cccc(F)c4)c4sccc4n3)cc2)CC1,22.8%,42.7%,14.1%,46.5%,25.7%,11.1%,37.9%,54%
CC(C)NC(=O)c1cc(-c2ccc(NC(=O)Nc3ccc(F)c(C(F)(F)F)c3)cc2)nc2cccnc12,80.3%,100%,91.3%,106%,91.8%,81.9%,115%,89.6%

Structure (SMILES),growth [1],growth [2],growth [3],growth [4],growth [5],growth [6],growth [7],growth [8]
N#CC1=C2NCCCNc3oc(nc3C#N)Cc3ccccc3CC(=N1)O2,92.6%,135%,95.1%,50.7%,33.8%,23.4%,114%,93.6%
COc1ccc(-c2cnc(NC(=O)CCCCCCNC(=O)C(O)(O)C(F)(F)F)s2)cc1,0.87% (active),-11.9% (active),5.55% (active),0.251% (active),7.73% (active),-9.91% (active),-46.5% (active),-47.8% (active)
CN1CCN(c2ccc(Nc3nc(NCCCNS(=O)(=O)c4ccc(Cl)cc4)c4sccc4n3)cc2)CC1,11.6%,-70.2% (active),7.33% (active),20.7%,20%,1.81% (active),20%,23.3%
Cc1csc(/N=C(N)/N=C(\N)c2cccnc2)n1,85.5%,77.6%,6% (active),53.2%,82.1%,55.1%,90.2%,48.8%
Cc1ccc2c(n1)C(=O)C(Cl)=C(Nc1ccc(C(C)C)cc1)C2=O,-47% (active),91.9%,-81.2% (active),-22.8% (active),-56.3% (active),-70.8% (active),3.71% (active),57.8%
O=C(Nc1cc(C(F)(F)F)cc(C(F)(F)F)c1)Nc1ccc2oc(=O)ccc2c1,4.8% (active),10%,3.64% (active),19.4%,3.81% (active),2.09% (active),11.2%,9.67% (active)
NS(=O)(=O)c1nnc(/N=C/c2c(O)[nH]c3ccccc23)s1,85.2%,98.8%,103%,106%,87.6%,94.5%,107%,95.4%
COc1ccc([C@@H]2C(=O)N(c3cc(OC)c(OC)c(OC)c3)[C@H]2c2ccc(OC)c(O)c2)cc1,94.9%,-30.1% (active),-15.4% (active),24.2%,10.6%,6.47% (active),17%,10.7%
Fc1ccc(-c2cn3c(-c4c[nH]c5ccc(Br)cc45)csc3n2)cc1,66.3%,95.4%,83.1%,81.4%,60.9%,73.8%,100%,66.5%
CC1(C)C=Cc2cc(/C(N)=N/C(N)=N/c3nc4ccccc4s3)ccc2O1,77.6%,86.1%,99.3%,102%,67.2%,59.2%,109%,61.5%
Cc1ccc(C(=O)CSc2nc3ccccc3c(=O)n2C)cc1,76.2%,96.1%,100%,99.2%,78.3%,89.2%,113%,86.7%
COc1ccc2[nH]cc(-c3nc(N)nnc3-c3cn(C)c4ccc(Br)cc34)c2c1,29.3%,39.6%,-8.23% (active),20.9%,12.2%,18.1%,58.9%,23.7%
C#C[C@]1(O)CC[C@H]2[C@@H]3CC=C4c5sc(Nc6cc(C)cc(C)c6)nc5CC[C@]4(C)[C@H]3CC[C@@]21C,33.8%,-4.65% (active),20.7%,-20.1% (active),-52.5% (active),12.5%,40.2%,-7.08% (active)
C(=N\Nc1nc(N/N=C/c2ccc3c(c2)OCO3)nc(N2CCCCC2)n1)/c1ccc2c(c1)OCO2,87.2%,122%,98.5%,82.4%,54.8%,47.9%,83.8%,86.2%
COc1ccc(C(C)=C(c2ccc(OCCN(C)C)cc2)c2ccc(OCCN(C)C)cc2)cc1,-60.6% (active),-27.3% (active),-75.7% (active),-65.8% (active),-67.6% (active),-81% (active),-69.4% (active),-8.05% (active)
